p53 reactivation: mutant p53 re-activation in reporter cells; 0.063% of 320,000 active; H1299 p53-A138V BP100-luciferase reporter, luminescence, 24 h; Potency, µM (doses to about 92.2 µM), without a hit: top-dose activity change, positive = activation, actives largely listed as activators; AID 504706; also: % of control where 0% means no effect; nearly all actives have a fitted effect of over 45% in size
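H1299 (p53-null), stable ts p53-A138V + BP100-Luc; 1000 cells/well, Opti-MEM/10% FBS; cpd 4 pt, 1:5; 24 h, 37 deg C, 5% CO2; detection reagent 10 min RT; luminescence.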
NPC1 prom act: activates the NPC1 promoter; Potency, µM (titrated, usually from 9.22 µM), for the others: at the top dose activation, most hits filed as activators; Huh7 NPC1 promoter luciferase reporter, 24 h; 2.4% of 320,000 active; AID 485313; also: % of control where 0% means no effect; nearly all actives have a fitted effect of over 60% in size
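NPC1 promoter–luciferase Huh7 cells; 24 h compound; luminescence.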
ELG1 genotoxic: induces genotoxicity in HEK293T cells with luciferase-tagged ELG1; HEK293T ELG1-luciferase reporter, luminescence, 16 h; Potency, µM (titrated, usually from 46 µM), for inactives: at the highest dose activity change, positive = activation, most hits filed as activators; AID 504466; 1.3% of 330,000 active; also: % of control where 0% means no effect; nearly all actives have a fitted effect of over 60% in size
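Reporter readout depends on ELG1 protein level, which increases with genetic stress. After 16 hr compound exposure at 37 °C, luciferase activity was quantified using ONE-Glo.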
FLuc modulator: firefly luciferase modulation, counter-screen for miR-21 project | Potency, µM (doses to about 57.5 µM), for the others: top-dose activity change, negative = inhibition, actives largely listed as inhibitors | 6.9% of 360,000 active | purified FLuc, Km substrates, luminescence inhibition;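 also: plate controls were vehicle for no effect and reference inhibitor for full effect; nearly all actives have a fitted effect of over 55% in size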
Target sequence (P08659 whole entry, looked up): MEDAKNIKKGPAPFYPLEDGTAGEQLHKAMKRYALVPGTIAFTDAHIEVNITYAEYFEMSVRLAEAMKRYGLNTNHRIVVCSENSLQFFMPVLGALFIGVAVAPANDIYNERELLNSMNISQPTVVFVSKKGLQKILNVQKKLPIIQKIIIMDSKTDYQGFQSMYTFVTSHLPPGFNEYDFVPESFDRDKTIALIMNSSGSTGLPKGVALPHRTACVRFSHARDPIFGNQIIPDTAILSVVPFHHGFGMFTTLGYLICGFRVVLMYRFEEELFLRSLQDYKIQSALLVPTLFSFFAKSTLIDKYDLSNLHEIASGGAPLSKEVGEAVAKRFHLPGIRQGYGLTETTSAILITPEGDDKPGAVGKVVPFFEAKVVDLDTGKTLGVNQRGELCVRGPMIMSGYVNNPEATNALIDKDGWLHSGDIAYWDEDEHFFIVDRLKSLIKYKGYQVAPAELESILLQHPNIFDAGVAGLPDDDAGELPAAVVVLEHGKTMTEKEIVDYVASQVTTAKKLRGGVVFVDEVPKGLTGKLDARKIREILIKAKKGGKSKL
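Purified P. pyralis luciferase, 10 nM final, with Km-level 10 uM D-luciferin and 10 uM ATP in 50 mM Tris acetate pH 7.5, 10 mM Mg acetate, 0.01% Tween-20, 0.05% BSA; 6-point qHTS titration about 60 µM downward; luminescence read.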
Rab9 prom act: activates the Rab9 promoter | 2.8% of 320,000 active | Potency, µM (highest dose often 9.22 µM), for inactives: at the highest dose activation, negative = inhibition, usual class: activators | Huh7 Rab9 promoter-luciferase reporter, luminescence, 24 h; also: % of control where 0% means no effect; nearly all actives have a fitted effect of over 60% in size
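Luminescence from Amplite-detected luciferase (10 minutes, ambient) reports Rab9 promoter activation. Before that, stable Rab9-luciferase Huh7 cells (1500/well, reduced-serum OP-MEM I plus 10% FBS) were exposed to compound for 24 hours at 37C.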
SMN2 splice enh: SMN2 splice variant enhancement; HEK293 SMN2-luciferase splicing reporter, luminescence, 30-36 h; Potency, µM (titrated, usually from 46.1 µM), for inactives: top-dose activity change, positive = activation, usual class: activators; 2.8% of 210,000 active; also: % of control where 0% means no effect; nearly all actives have a fitted effect of over 55% in size
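HEK293 cells carry an SMN2 […]–luciferase reporter in which exon 7 inclusion puts luciferase in frame. Cells were plated 10-12 h before compound addition, then incubated 30-36 h at 37C. ONE-Glo luminescence was read; sodium butyrate at 4.5 mM final served as control.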
* hit, by the source's call; ? = inconclusive; · = not tested or not shown; [ ] = dose if it differs, or a comment. Hits are enriched below; roughly 7.3% of the tested compounds scored in any of these assays. Calls follow the shape of the dose curve; as a rule, active = well fitted curve in the direction sought with a large enough effect; inconclusive = small, poorly fitted or top-dose-only effect, or another doubt; inactive = no such curve, though single readings can be large; an effect the other way counts as inactive or inconclusive. Potency is read from the fitted curve at half-maximal effect.

SMILES	p53 reactivation	NPC1 prom act	ELG1 genotoxic	FLuc modulator	Rab9 prom act	SMN2 splice enh
Cc1ccn2cc(C(=O)Nc3ccc4c(c3)OCCO4)nc2c1	9.6%	1.41µM*	5.8µM*	1.9µM*	1µM*	?
FC(F)Sc1ccc(Nc2ncnc3nc[nH]c23)cc1	?	?	18.1%	?	?	11.2µM*
Cc1ccsc1/C=N\NC(=O)Cn1nnc2ccccc21	23.2%	-11.9%	-2.4%	-19.7%	-15.8%	2.7%
CSc1ccc(/C=N/NC(=O)c2cccs2)cc1	?	2.24µM*	?	1.69µM*	1.78µM*	·
Cc1nn(Cc2ccccc2)c(Cl)c1C(=O)NCCc1ccccc1	?	2.51µM*	?	9.53µM*	2.24µM*	14.1µM*
COc1ccc(-n2nc(C(=O)N3CCN(c4cccc(C(F)(F)F)c4)CC3)c3c4ccccc4n(C)c3c2=O)cc1Cl	·	·	·	7.5%	·	15.1%
Cc1ccc(CCNC(=O)C2CC(c3ccccc3[N+](=O)[O-])=NO2)cc1 (configuration not stated)	-0.9%	-2.4%	-0.9%	-1.4%	-4.3%	-6.2%
Cc1csc(NC(=O)CSc2nnc(C)c(=O)n2N)n1	20.1%	1.5%	-4.1%	-3.0%	-1.9%	14.9%
COc1ccc2c(c1)CCc1c(C(=O)N3CCCCCC3)noc1-2	?	1.58µM*	?	7.57µM*	2.82µM*	?
O=C(Nc1ncccc1O)c1ccc(OCC2CCCO2)cc1 (configuration not stated)	?	0.794µM*	1.16µM*	7.57µM*	0.794µM*	·
O=C(Nc1ccc2c(c1)OCCO2)C1CCN(C(=O)c2ccc(Br)cc2)CC1	1.1%	-4.8%	-3.9%	-11.9%	9.5%	-11.7%
O=C(Nc1ccc(F)c(F)c1)c1cccnc1	-2.1%	0.8%	-2.2%	2.6%	-0.8%	-12.8%
COc1ccc(-c2cc(N3C(=O)Nc4ccccc4N3O)n[nH]2)c(OC)c1	0.1%	-1.9%	-10.5%	15.1µM*	-1.5%	-8.4%
Cc1ccc(C)c(OCC(=O)N/N=C/c2c(C)nn(-c3ccccc3)c2Cl)c1	0.3%	-2.2%	2.3%	2.6%	-2.5%	-9.2%
CC(CCN)(CCN)[N+](=O)[O-]	·	·	·	·	·	-12.7%[9.22 µM]
COC(=O)c1cn(-c2ccccc2)nc1-c1ccc(OC)c(OC)c1	9.7%	4.8%	-1.3%	21.3µM*	0.3%	·
COc1ccc(NC(=O)c2ccc3c(SCC(=O)O)c4c(nc3c2)CCCC4)cc1Cl	0.7%	-2.4%	-0.3%	?	-1.1%	2.2%
O=S(=O)(c1ccccc1)N1CCC2(CCCN(c3ccccn3)C2)CC1	·	·	·	·	·	-18.4%
Cc1ccc([C@@]2(C)CC/C(=N/N=C3\CC[C@](C)(c4ccc(C)c(C)c4)c4cc(C)c(C)cc43)c3cc(C)c(C)cc32)cc1C	·	·	·	·	·	-9.3%[9.22 µM]
CCc1nnc(SCC(=O)Nc2cc(Cl)c(OC)cc2OC)c2cc3oc(C)cc3n12	·	·	·	0.2%	·	·
CCOc1cccc2cc(-c3csc(NC(=O)CCC(=O)N4CCC(C)CC4)n3)c(=O)oc12	4.6%	?	15.9%	-1.6%	-0.1%	-21.3%
CC(C)(C)CC(=O)Nc1nnc(CCc2ccccc2)s1	·	3.16µM*	?	?	3.16µM*	·
CCOC(=O)c1c[nH]c2ccc3ccccc3c2c1=O	-5.2%	-0.7%	-4.1%	?	0.1%	·
O=C(NC1CC2CCCC(C1)N2CC(=O)N1CCCc2ccccc21)C1CCCCC1 (configuration not stated)	-1.1%	-0.5%	-4.3%	1.1%	-1.0%	3.3%
CCOc1ccc(NC(=O)c2ccccc2O)cc1	·	1.41µM*	?	0.536µM*	1.58µM*	3.16µM*
FC(F)(F)c1cnc(-c2cnc(-c3cccnc3)nc2)c(Cl)c1	0.6%	2.51µM*	?	?	3.98µM*	12.6µM*
O=c1cc(-c2ccccc2)[nH]n1-c1nc2ccccc2[nH]1	?	3.7%	?	19µM*	-1.9%	3.4%
O=C1C2=C(S[C@@H]3O[C@H](CO)[C@@H](O)[C@H](O)[C@H]3O2)C(=O)c2ccccc21	·	·	·	·	·	-28.0%
COc1ccc(N/C=C/C(=O)c2ccc3c(c2)OCO3)cc1OC	?	28.0%	?	2.69µM*	?	17.3%
CCOc1ccc(NC(=O)c2ccccc2CO)cc1	?	?	?	16.9µM*	?	12.2%

High-throughput results deposited in PubChem BioAssay by National Center for Advancing Translational Sciences (NCATS).
